Results from PubChem BioAssay.
Unmarked numbers belong to inactive results. The source made the active and inactive calls.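 Rule for the calls: active = inhibition at or above 50% relative to wild type and mutant plate controls; inactive = inhibition below 50%.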

Test: inhibitors of Chlamydomonas gravitaxis, primary screen, whole organism, Chlamydomonas reinhardtii, WT vs cilia-less mutant, absorbance, 96-well (AID 463189);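 note: 0% = wild type cc124 cells in DMSO and 100% = ciliumless bld1 mutant cells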
Settings: OD600 absorbance, 2 days, at 10 µM, active compounds read high
`COc1ccc(NC(=O)c2ccc(-c3ccc(-c4noc(C)n4)cc3C)cc2)cc1N1CCN(C)CC1` gave an inhibition of 47.6%.
`COC(=O)[C@H]1[C@H]2C[C@H]3c4[nH]c5ccccc5c4CCN3C[C@H]2CC[C@@H]1O` showed an inhibition of 6.15%.
Work on `CCN(CC)CCCC(C)Nc1ccnc2cc(Cl)ccc12` (stereo not given) yielded an inhibition of 0.95%.
Compound `C#CC(N)CCC(=O)O` (stereo not given) has an inhibition of -0.038%.
Work on `NC(N)=NC(=O)c1nc(Cl)c(N2CCCCCC2)nc1N` yielded an inhibition of -1.07%.
Work on `CC[N+](CC)(CC)CCOc1cccc(OCC[N+](CC)(CC)CC)c1OCC[N+](CC)(CC)CC` yielded an inhibition of 3.26%.
With `O=c1[nH]c2cc([N+](=O)[O-])c([N+](=O)[O-])cc2[nH]c1=O` the inhibition was 5.09%.
Compound `CC(=O)[C@H]1CCC2C3CC=C4C[C@@H](OS(=O)(=O)O)CC[C@]4(C)C3CC[C@@]21C` (stereo not given in full) has an inhibition of 4.69%.
Work on `COC(=O)c1c(-c2cc(OC)c(OC)c(OC)c2)c2ccnc(OCc3ncccn3)c2c(=O)n1Cc1ccnc(C)c1` yielded an inhibition of -6.21%.
Work on `Oc1cc2c(cc1O)CN(C(=S)NCCc1ccc(Cl)cc1)CCC2` yielded an inhibition of 23.4%.
Work on `O=c1ccn([C@@H]2O[C@H](COP(=O)(O)OP(=O)(O)O)[C@@H](O)[C@H]2O)c(=O)[nH]1` yielded an inhibition of 13.9%.
For `CCN1CCC[C@H]1CNC(=O)c1c(OC)ccc(I)c1O`, the inhibition was 9.9%.
`CC(C(=O)O)c1ccc(CC2CCCC2=O)cc1` (stereo not given) gave an inhibition of -6.18%.
Compound `Cc1ccccc1N1CCN(S(=O)(=O)C[C@]23CCC(CC2NC(=O)[C@@H](N)CCS(C)(=O)=O)C3(C)C)CC1` (stereo not given in full) has an inhibition of 3.4%.
Work on `CN(CCOc1ccc(C[C@H](Nc2ccccc2C(=O)c2ccccc2)C(=O)O)cc1)c1ccccn1` yielded an inhibition of 1.04%.
`CNC1(C)C2CCC(C2)C1(C)C` (stereo not given) showed an inhibition of 2.45%.
Compound `N[C@@H](CCC(=O)N[C@H](CSN=O)C(=O)NCC(=O)O)C(=O)O` has an inhibition of 3.12%.
In the case of `NCCCNCCSP(=O)(O)O`, the inhibition is reported as 1.58%.
For `C[N+](C)(C)CC=O`, the inhibition was 5.9%.
With `C#CCN1C(C)=C(C(=O)OC)C(c2cccc([N+](=O)[O-])c2)C(C(=O)OCC)=C1C` (stereo not given) the inhibition was 4.14%.
For `NC(=O)C(=O)O`, the inhibition was 0.681%.
For `NC1CCN(O)C1=O` (stereo not given), the inhibition was 2.51%.
`CO/N=C(\C(=O)N[C@@H]1C(=O)N2C(C(=O)O)=C(CSc3nc(=O)c(O)nn3C)CSC12)c1csc(N)n1` (stereo not given in full) showed an inhibition of 7.64%.
Work on `COc1ccccc1N1CCN(CCCNc2c(C)c(=O)n(C)c(=O)n2C)CC1` yielded an inhibition of 5.61%.
In the case of `CN(C)C/C=C(/c1ccc(Br)cc1)c1cccnc1`, the inhibition is reported as 108% (active).
With `CC(C)(C(=O)O)c1ccc(C(O)CCCN2CCC(C(O)(c3ccccc3)c3ccccc3)CC2)cc1` (stereo not given) the inhibition was -1.29%.
In the case of `Cn1cnc2c(NC3CCCC3)ncnc21`, the inhibition is reported as 0.556%.
For `C[C@H]1c2cccc(O)c2C(O)=C2C(=O)[C@]3(O)C(O)=C(C(N)=O)C(=O)[C@@H](N(C)C)[C@@H]3[C@@H](O)[C@@H]21`, the inhibition was 64.7% (active).
`S=C(S)OC1CC2CC1C1CCCC21` (stereo not given) gave an inhibition of 7.66%.
Work on `CC(=O)NNC(=O)N1Cc2ccccc2Oc2ccc(Cl)cc21` yielded an inhibition of 3.76%.
Compound `Cn1c(=O)c2[nH]c(C3CCCC3)nc2n(C)c1=O` has an inhibition of -2.05%.
With `CNCC[C@@H](Oc1ccc(C(F)(F)F)cc1)c1ccccc1` the inhibition was 34%.
Work on `CC(C)(C)NCC(O)COc1nsnc1N1CCOCC1` (stereo not given) yielded an inhibition of -8.84%.
Compound `CC12CC3CC(C)(C1)CC(N)(C3)C2` has an inhibition of 3.51%.
Work on `Oc1ccc(C2CNCCc3c2cc(O)c(O)c3Cl)cc1` (stereo not given) yielded an inhibition of -6.72%.
`NC(N)=NC(N)=Nc1cccc(Cl)c1` gave an inhibition of 4.09%.
Work on `COc1ccccc1N1CCN(CCN2C(=O)CC3(CCCC3)CC2=O)CC1` yielded an inhibition of -4.14%.
In the case of `COc1ccccc1OCC(O)CN1CCN(CC(=O)Nc2c(C)cccc2C)CC1` (stereo not given), the inhibition is reported as 8.13%.
In the case of `NC(=Nc1ccccc1)NC(=O)c1nc(Cl)c(N)nc1N`, the inhibition is reported as -0.27%.
For `O=S(=O)(c1cccc2c(Cl)cccc12)N1CCCNCC1`, the inhibition was 6.11%.
